# Screening data deposited in PubChem BioAssay by Sanford-Burnham Center for Chemical Genomics.
# Hits are enriched below; roughly 4% of the tested compounds scored in any of these assays.
# tim23-1 inh: inhibits growth of tim23-1 mutant yeast. S. cerevisiae tim23-1 growth, BacTiter-Glo luminescence, 24 h. inhibition, % at 20 µM. 330,000 tested, 1.3% active;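 active = growth inhibition of the mutant yeast at or above 50%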;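 note: temperature-sensitive mutant grown at 25 °C; plate controls were DMSO-treated mutant yeast for no effect and medium wells lacking yeast for full effect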
# TIM10 inh: growth inhibitors of TIM10 yeast strain. S. cerevisiae TIM10 strain growth, BacTiter-Glo luminescence, 24 h. inhibition, % at 10 µM. 330,000 tested, 1.4% active. AID 463195;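 active = inhibition of 40% or more at the single tested concentration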;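 note: wild-type TIM10 isogenic control strain grown at permissive 25 °C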
# tim10-1 inh: growth inhibitors of tim10-1 mutant yeast. S. cerevisiae tim10-1 ts strain growth, BacTiter-Glo, 24 h. inhibition, % at 20 µM. 330,000 tested, 2.2% active;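 active = inhibition of at least 40%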;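 note: mutant grown at 25 °C; 0% = DMSO wells with yeast and 100% = wells holding no yeast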
# NLRP3 yeast inh: NALP3 inhibition in yeast; AID 2825; 330,000 tested, 0.39% active; Yeast reconstituted NLRP3/ASC/caspase-1, beta-gal luminescence, 24 h; inhibition, % at 10 µM;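 active = inhibition of 50% or more; inactive = inhibition below 50%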;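 note: plate controls were induced DMSO wells for no effect and uninduced yeast grown without galactose for full effect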
# NALP1 inh: NALP1 inhibition | 280,000 tested, 0.61% active | S. cerevisiae NALP1/ASC/caspase-1 growth, X-gal OD620, 72 h | inhibition, % at 10 µM; in the data active = inhibition mostly above about 24%, no sharp cut-off; inactive = mostly below about 32%
# tim23-1 conf: tim23-1 yeast growth inhibition, confirmed; shares compounds with tim23-1 inh; S. cerevisiae tim23-1 growth, BacTiter-Glo luminescence, 24 h; inhibition, % at 20 µM; 4,400 tested, 83% active;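 active = inhibition above about 39% in either of two replicate wells at 20 µM, limit read from the data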;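 note: temperature-sensitive tim23-1 mutant grown at 25 °C; 0% = DMSO wells with yeast and 100% = medium wells without yeast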
# Starred values were filed as active, the others as inactive; x = not tested or not shown.
SMILES,tim23-1 inh,TIM10 inh,tim10-1 inh,NLRP3 yeast inh,NALP1 inh,tim23-1 conf
O=C(Nc1ccc2ccccc2c1)c1cccnc1,2,18,5,27,-2,x
COc1ccccc1NC(=O)C1CCCN(c2ncnc3c2nc2n3CCCCC2)C1 (centres undefined),15,9,19,10,13,x
O=C1CCN(Cc2ccccc2)C=C1c1ccc2ccccc2c1,50*,19,18,19,x,47*
O=C(c1ccc(-c2nc3ccccc3s2)s1)N1CCOCC1,53*,15,4,13,25,44*
O=C(/C=C/c1ccc2c(c1)OCO2)c1ccco1,24,22,17,-6,41,x
CC(C)(C)c1ccc(/C=C(\C#N)C(=O)Nc2ccccn2)cc1,55*,38,29,27,-9,61*
CC12c3ccccc3C(c3ccccc31)C1C(=O)N(c3ccncc3)C(=O)C12 (centres undefined),33,12,22,7,0,x
COc1ccc(S(=O)(=O)N(Cc2ccccc2)Cc2nc(-c3ccccc3)no2)cc1,13,-8,15,16,13,x
CC(NC(=O)/C=C/c1cnc2ccccc2n1)C12CC3CC(CC(C3)C1)C2 (centres undefined),60*,39,35,17,x,50*
CCCNC(=O)c1n[nH]c2c1CC(C(C)(C)CC)CC2 (centres undefined),57*,24,37,10,x,58*
Cc1ccc2occ(/C=N/NC(=O)c3ccccc3Br)c(=O)c2c1,63*,23,31,10,19,66*
OC(COCc1ccc(Cl)cc1)CN1CCN(c2ccccn2)CC1 (centres undefined),5,8,20,24,18,x
O=C(N/N=C\c1ccc(-c2ccccc2[N+](=O)[O-])o1)C1COc2ccccc2O1 (centres undefined),76*,26,37,11,25,53*
N=C1/C(=C\c2coc3ccccc3c2=O)C(=O)N=C2SC=CN12,65*,8,22,-9,x,71*
COc1ccc(-c2csc(NS(=O)(=O)c3ccc([N+](=O)[O-])cc3)n2)cc1,84*,3,17,13,23,9
COc1cccc(NC(=S)N2CCC(c3ccc(C)cc3)C2)c1 (centres undefined),53*,11,13,28,-1,37
O=C(N[C@@H]1c2ccccc2CC[C@@H]1OCc1ccccc1)c1ccc(-c2ccccc2)cc1,19,-28,3,x,x,x
Cc1ccc(C)c(NC(=O)c2cc([N+](=O)[O-])cc([N+](=O)[O-])c2)c1,55*,18,29,13,-2,51*
CCCC(=O)NC(c1ccccc1)c1ccc2cccnc2c1O (centres undefined),58*,-8,26,11,18,60*
Cc1ccsc1C(=O)OCC(=O)N1C(C)CCCC1C (centres undefined),11,-3,4,21,x,x
O=c1c2ccccc2oc2cc(-c3ccc(CN4CCOCC4)cc3)ccc12,23,-28,1,12,x,x
CC[C@@H]1C(c2ccccc2)=NN(c2ccc(Br)cc2)[C@H]1C(=O)N1CCOC1=O,58*,20,21,x,x,39
CCOC(=O)c1cc(C)n(-c2ccc(Cl)cc2)c1C,10,13,2,7,8,x
Cc1ccc(S(=O)(=O)NC(=O)NCC2CCN(S(=O)(=O)c3ccccc3)CC2)cc1,16,5,26,31,25,x
Oc1ccccc1-c1cc(-c2ccc3c(c2)OCCO3)n[nH]1,66*,31,31,34,10,-2
SMILES,tim23-1 inh,TIM10 inh,tim10-1 inh,NLRP3 yeast inh,NALP1 inh,tim23-1 conf
Nc1ncncc1-c1ccc([N+](=O)[O-])cc1,12,11,3,11,6,x
CC(=O)Nc1cn(-c2ccccc2)nc1-c1ccccc1,12,0,-10,23,-1,x
CCCN(CC1CC1)c1nc(C)nc(Nc2c(Cl)cc(Cl)cc2Cl)c1Cl,11,12,12,-1,x,x
COc1ccc(C(C[N+](=O)[O-])c2c(-c3ccccc3)cc3ccccn23)cc1OC (centres undefined),50*,31,35,16,8,62*
CCn1c(N2CCN(S(=O)(=O)c3ccc(OC)cc3)CC2)nc2ccccc21,59*,-12,-12,11,1,44*
CN(c1ccccc1)S(=O)(=O)c1ccc(Cl)c(C(=O)Nc2ccccc2N2CCOCC2)c1,21,1,16,11,x,x
CC12CC3(C)CC(C)(C1)CC(C(=O)NC1=NCCS1)(C2)C3,52*,33,40,24,x,40*
CC(C)C(OC(=O)/C=C/c1ccc2c(c1)OCO2)C(=O)NC(N)=O (centres undefined),0,6,9,3,18,x
CCOC(=O)C1CCN(S(=O)(=O)c2ccc3c(c2)CC(C)N3C(=O)C2CCC2)CC1 (centres undefined),51*,38,27,-1,-8,43*
O=C(Nc1ccccc1)C1=C[C@H](c2ccccc2)C[C@H](OCCCCO)O1,17,-16,20,13,x,x
Cc1cc2cc(CNC(=O)c3ccc(C)c([N+](=O)[O-])c3)ccc2[nH]1,62*,8,38,47,18,56*
CCCCNC1=CC(=O)C(=O)c2ccccc21,55*,22,-3,9,7,56*
C=CCn1cccc(C(=O)Nc2ccc(Cl)cc2)c1=O,53*,18,22,8,2,21
COCC(=O)N/N=C\c1ccccc1OC/C=C/c1ccccc1,51*,19,25,9,18,39*
C=CCOCC(O)Cn1c(N2CCCC2)nc2c1c(=O)[nH]c(=O)n2C (centres undefined),-3,-21,-11,15,-5,x
CC1=NN(c2ccccc2)C(=O)/C1=C/c1c(O)n(-c2ccc(F)c(Cl)c2)[nH]c1=O,58*,34,35,0,10,43*
O=C1c2cccc3c(Cl)ccc(c23)C(=O)N1O,61*,10,23,41,-2,69*
CCCCSc1nc2c(c(C(F)(F)F)c1C#N)CCC2,-13,-8,8,4,-2,x
CCn1c(SCC(=O)Nc2cc(OC)ccc2OC)nnc1C1CCCCC1,18,1,20,5,22,x
COc1ccc(CC(=O)Nc2c3c(nn2-c2ccccc2C)CS(=O)C3)cc1 (centres undefined),97*,-12,14,0,-8,4
COc1ccc(N2CCN(C(=O)c3cc(=O)c4ccc(C)cc4o3)CC2)cc1,22,21,39,8,8,x
CCOC(=O)CN1C(=O)CC(c2ccc([N+](=O)[O-])cc2)C1=O (centres undefined),66*,21,34,3,1,66*
CCOC(=O)Nc1nc(-c2ccccc2)c(C(=O)c2ccc(Cl)cc2)s1,53*,34,34,23,15,59*
COc1ccc(Nc2nc(N)c([N+](=O)[O-])c(NC3CCCCC3)n2)cc1,62*,23,39,25,4,52*
COc1ccc(S(=O)(=O)N(CC(C)C)C2CCS(=O)(=O)C2)cc1OC (centres undefined),-7,4,-4,12,x,x
COc1ccc(-c2csc(N)n2)cc1,14,11,20,1,25,x
N/C(=N\OC(=O)COc1ccc(Cl)cc1)c1ccc(Cl)cc1,9,25,27,4,39,x
